esBAF inh = inhibitors of esBAF chromatin remodeling in mouse ES cells; reporter increase, % at 12.5 µM; actives 2% (n = 350,000); Bmi1-luciferase knock-in reporter, 24 h; 100% = twice the neutral-well signal; in the data active = activation above about 40%;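 note: 0% = median of the plate's neutral control wells and 100% = double that signal; a rise in the Bmi1 reporter signal indicates esBAF inhibition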
697 NFkB inh = inhibitors of the PMA/ionomycin-induced NF-kB reporter in 697 B cells; 697 B-cell NF-kB luciferase reporter, 16 h; inhibition, % at 4 µM; actives 0.33% (n = 330,000); AID 435022; in the data active = inhibition above about 35%
SMARCA2 act = activators of SMARCA2 function | MG213 cells, MMTV-luciferase reporter, dexamethasone, overnight | activation, % at 9.1 µM | actives 1% (n = 370,000) | AID 652017; in the data active = activation above about 7.8%;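 note: 0% = vehicle wells and 100% = reference activator wells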
Gli-Sufu antag = Gli-Sufu pathway antagonism. Sufu-KO-LIGHT fibroblasts, Gli luciferase reporter luminescence. inhibition, % at 5 µM. actives 0.74% (n = 340,000);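 active = inhibition above about 55%, limit read from the data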;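 note: 0% = DMSO-treated cells and 100% = wells with medium but no cells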
Jurkat NFkB inh = lowers PMA/ionomycin-induced NF-kB signal in Jurkat cells; PMA/ionomycin-induced NF-kB luciferase reporter, luminescence; inhibition, % at 4 µM; actives 0.53% (n = 330,000); in the data active = inhibition above about 50%
* = called active by the depositor; / = not tested or not shown. Rows were chosen to be rich in hits. Some 3.3% of all compounds tested hit in one or more screens of this group.

SMILES | esBAF inh | 697 NFkB inh | SMARCA2 act | Gli-Sufu antag | Jurkat NFkB inh
COCC#Cc1ccc2c(c1)O[C@H](CN(C)C(=O)NC(C)C)[C@@H](C)CN([C@@H](C)CO)S2(=O)=O | 1 | / | / | / | /
CN1C(=O)c2cc(NC(=O)c3ccc(F)cc3)ccc2OC[C@H]2O[C@@H](CC(=O)N3CCOCC3)CC[C@H]21 | 7 | / | / | / | /
c1ccc(-c2nc3ccccc3o2)nc1 | 46* | -17 | 3 | -12 | -17
COc1ccccc1-c1ccc([C@@H]2[C@@H](CO)N3CCCCN(C(=O)CN4CCOCC4)C[C@@H]23)cc1 | -10 | / | / | / | /
Clc1ccccc1OCCCOc1cccc2cccnc12 | 55* | -67 | 3 | -30 | -64
O=C(Nc1ccc(NC(=O)c2ccco2)nc1)c1ccco1 | / | -62 | 5 | -47 | -95
COCC(=O)Nc1ccc2c(c1)C(=O)N(C)[C@H]1CC[C@H](CC(=O)NCCc3ccccc3)O[C@@H]1CO2 | 0 | / | / | / | /
Cc1cccc(Nc2cc(C)c3c(O)cccc3n2)c1C | 60* | -28 | -2 | -12 | -49
C[C@H](CO)N1C[C@H](C)[C@@H](CN(C)C(=O)c2cnccn2)Oc2cc(C3=CCCC3)ccc2S1(=O)=O | -15 | / | / | / | /
O=C(Nc1ccc(Cl)c(Cl)c1)OCc1cccnc1 | 53* | -42 | -5 | -34 | -41
Cc1cc(C)c(-c2nc3ccccc3s2)[nH]1 | 76* | -32 | 1 | -19 | -13
O=C(Nc1ccc(Cl)cn1)c1ccc(COc2ccccc2Br)o1 | 88* | -68 | 5 | -46 | -11
CN(C)c1ccc(/C=C(/C#N)C(=O)NCc2ccccc2)o1 | 48* | -25 | 0 | -34 | -28
C[C@@H]1CN([C@H](C)CO)C(=O)c2cc(NC(=O)c3ccncc3)ccc2O[C@H]1CN(C)Cc1ccccc1 | 0 | / | / | / | /
C[C@@H]1CN([C@H](C)CO)C(=O)c2cc(C#Cc3ccc(F)cc3)cnc2O[C@@H]1CN(C)C | -3 | / | / | / | /
Cc1ccc(S(=O)(=O)Nc2cc(Cl)c(O)c3ncccc23)cc1 | -56 | -30 | -5 | 69* | 12
COc1ccc(C(=O)CC(=O)c2ccccc2O)cc1OC | 57* | -26 | 2 | -15 | -10
Cc1ccc(C(=O)c2ccccc2C(=O)OCC(=O)N2CCCC2)cc1 | 43* | -35 | 0 | -13 | -22
CN(C)C(=O)C[C@@H]1C[C@H]2c3cc(NC(=O)NC4CCCCC4)ccc3O[C@H]2[C@H](CO)O1 | 4 | / | / | / | /
O=C(Nc1cc(Sc2ccccn2)cc([N+](=O)[O-])c1)c1cccc(Cl)c1 | / | 2 | -5 | 7 | 1
Oc1ccc(COCc2ccccc2)c2cccnc12 | 60* | -67 | 3 | -12 | -14
C[C@H]1CN([C@@H](C)CO)C(=O)c2cc(NC(=O)Nc3ccccc3)ccc2O[C@@H]1CN(C)S(=O)(=O)c1ccc(F)cc1 | -1 | / | / | / | /
CCC(=O)OCC(=O)N=c1sccn1Cc1ccc(C)cc1 | 1 | 12 | -3 | 5 | 12
O=C(Cn1cc(C(F)(F)F)cc(Cl)c1=O)NCc1ccc(F)cc1 | 58* | -22 | 7 | -22 | -32
Cc1nn(C)c(C)c1CN(C)S(=O)(=O)c1ccc(F)cc1 | 5 | -14 | -4 | 3 | 15
SMILES | esBAF inh | 697 NFkB inh | SMARCA2 act | Gli-Sufu antag | Jurkat NFkB inh
O=C(NCCc1ccccc1)c1ccc(NC(=O)C2CC2)cc1 | 45* | / | 1 | -41 | /
COc1cc(Br)c(/C=C/c2ccc3cccc(O)c3n2)cc1OC | 23 | 2 | -1 | -2 | -8
COc1ccccc1NC(=O)N1C[C@@H]2[C@H](c3ccccc31)[C@@H](CO)N2CC1CCCC1 | -1 | / | / | / | /
O=[N+]([O-])c1cccn2cc(-c3ccc(Br)cc3)nc12 | 58* | -81 | -2 | -63 | -59
O=C(C[C@H]1C[C@@H]2c3cc(NC(=O)Nc4ccccc4F)ccc3O[C@@H]2[C@@H](CO)O1)NCc1ccncc1 | 16 | / | / | / | /
COc1cc(-n2c(N)c(C(=O)NCc3ccco3)c3nc4ccccc4nc32)cc(OC)c1OC | / | 8 | 2 | 5 | 9
CCOC(=O)c1sc(=NC(=O)c2ccccc2)n(C)c1C | 71* | -218 | 5 | -68 | -148
CC(=O)Nc1ccc(C(=O)COC(=O)c2cccs2)c(F)c1 | 68* | 7 | 2 | -16 | -40
